Molecules are shown by their SMILES.

What all share (type): functional
Assay [1] has as its target Solute carrier family 2, facilitated glucose transporter member 1 (Homo sapiens) (UniProt P11166). Put plainly: ST_JUDE_LEISH: Cytotoxicity at 2uM final concentration against transgenic Leishmania Mexicana promastigotes LmGLUT1 that are glucose transport deficient and complemented with the human glucose transporter GLUT1. Activity is measured by DNA content using SYBR green in vitro.

In assay [2] the target is Hexose transporter 1 (Plasmodium falciparum) (UniProt O97467). Put plainly: ST_JUDE_LEISH: Cytotoxicity at 2uM final concentration against transgenic Leishmania Mexicana promastigotes LmPfHT that are glucose transport deficient and complemented with the Plasmodium falciparum hexose transporter. Activity is measured by DNA content using SYBR green in vitro.
The target of assay [3] is Glucose transporter (Leishmania mexicana) (UniProt O61059). In words: ST_JUDE_LEISH: Cytotoxicity at 2uM final concentration against transgenic Leishmania Mexicana promastigotes LmGT2 that are glucose transport deficient and complemented with the L. Mexicana glucose transporter 2. Activity is measured by DNA content using SYBR green in vitro.

Sequence of Solute carrier family 2, facilitated glucose transporter member 1 (Homo sapiens) (P11166 whole entry): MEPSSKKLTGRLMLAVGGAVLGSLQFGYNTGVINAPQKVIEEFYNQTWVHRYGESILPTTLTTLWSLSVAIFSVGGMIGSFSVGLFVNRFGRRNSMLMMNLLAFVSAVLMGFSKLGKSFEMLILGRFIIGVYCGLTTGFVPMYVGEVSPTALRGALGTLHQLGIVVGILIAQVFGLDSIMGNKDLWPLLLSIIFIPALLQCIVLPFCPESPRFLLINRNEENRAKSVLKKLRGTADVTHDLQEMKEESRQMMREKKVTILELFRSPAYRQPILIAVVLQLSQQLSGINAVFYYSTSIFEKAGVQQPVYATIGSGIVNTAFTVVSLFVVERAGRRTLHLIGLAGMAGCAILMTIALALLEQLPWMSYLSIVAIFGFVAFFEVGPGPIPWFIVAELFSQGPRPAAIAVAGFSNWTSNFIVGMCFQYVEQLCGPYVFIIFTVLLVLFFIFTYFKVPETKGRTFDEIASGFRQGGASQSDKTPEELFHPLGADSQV

For `Cc1ccc(CN2CCN(c3cc4c(cc3Cl)CCN4C(=O)Cc3ccc(Cl)c(NC(=O)Nc4cccc(C#N)c4)c3)CC2)cc1`, the inhibition in assay [1] is -1.29%; in assay [2], -1.46%; in assay [3], -0.62%.
For `CCOc1cc(CC)ccc1C1CCN(CCCCNC(=O)c2ccc(NC(=O)c3ccc(C#N)cc3)cc2)CC1` the same measures were 2.45%, 0.91% and 2.06%.
Take `COc1ccc2ncc(F)c(CCN3C4CCC3CC(NCc3cc5c(cn3)OCS5)C4)c2n1` (stereo not given): the inhibition in assay [1] was 32.5%; in assay [2], 41.5%; in assay [3], 64.1%.
As to `Cc1ccc(CN2CCN(Cc3cccc(NC(=O)c4ccc5ccccc5c4)c3)CC2)cc1C`, the inhibition was found to be 1.24% in assay [1], 1.87% in assay [2] and 4.04% in assay [3].
The corresponding values for `CC(C)COc1ccc(Cl)cc1Cc1ccc(-c2nc3ccc(C(F)(F)F)cc3[nH]2)o1` are 0.04%, 0.46% and 2.13%.
Consider `CCCCNC[C@@H](O)[C@H](Cc1ccccc1)NC(=O)c1cc(NCC)cc(N2CCCCS2(=O)=O)c1`, for which the inhibition in assay [1] was determined as 4.19%; in assay [2] it was 2.9%; in assay [3], 3.45%.
Turning to `COc1ccc(-n2ccnc2SCC(=O)Nc2cc(C)ccc2C)c(OC)c1`, the inhibition was 0.44% in assay [1], 0.63% in assay [2] and 0.53% in assay [3].
Regarding `CCC(CCON1C(N)=NC(N)=NC1(C)C)c1ccc(Cl)cc1` (stereo not given), the figures for the inhibition in assay [1], in assay [2] and in assay [3] were 4.18%, 1.03% and 2.41%, respectively.
For `NC(=O)c1cc2nc(NC3CCC3)nc(Nc3cccc4[nH]ncc34)c2[nH]1` the same measures were -0.69%, -0.16% and -1.17%.
The corresponding values for `O=C(NCc1ccc(C(F)(F)F)cc1)c1cccc(-c2nnc(-c3cccc(-c4cncnc4)c3)o2)c1` are 9.91%, 4.62% and 4.68%.
The corresponding values for `CCNc1cc(C)nc(Nc2ccc(NC(=O)c3ccc(OC)c(OC)c3)cc2)n1` are 5.48%, 1.84% and 2.34%.
`CC(C)(C)OC(=O)Cn1cnc2cc(NC(=O)c3cc([N+](=O)[O-])cc([N+](=O)[O-])c3)ccc21`: the inhibition is 3.13% in assay [1], 4.11% in assay [2] and 3.89% in assay [3].
As to `CCNc1cc(C(=O)N[C@@H](Cc2ccccc2)[C@H](O)CNCc2cc(C#N)ccc2OC)cc(N2CCCC2=O)c1`, the figures for the inhibition in assay [1], in assay [2] and in assay [3] were 9.4%, 9.23% and 9.67%, respectively.
With `Cc1nc(-c2nc(NCc3ccncc3)ncc2-c2ccsc2)sc1C`, the inhibition in assay [1] was -1.32%; in assay [2], -0.89%; in assay [3], 0.31%.
For `Cc1[nH]c(C)c(-c2ccc(Br)cc2)c(=O)c1Cl` the same measures were 4.57%, 3.47% and 3.22%.
For `O=C(NCCCCN1CCC(C(c2ccccc2)c2ccccc2)CC1)c1ccc(NC(=O)c2ccc(Cl)cc2)cc1` the same measures were -0.78%, -0.4% and -1.74%.
As for `CN(CC(=O)Nc1cc(C(F)(F)F)ccc1-n1cncn1)Cc1nc2ccccc2s1`, the inhibition came out at 2.07% in assay [1], 2.69% in assay [2] and 5.21% in assay [3].
For `CC(=O)Nc1ccc(OCCCCN(Cc2ccccc2C(F)(F)F)c2ccc(C#N)c(C(F)(F)F)c2)cc1` the same measures were 1.93%, 6.69% and 7.15%.
For `CCOc1ccc2c(=NN=Cc3cccc(OC)c3)cc(C)[nH]c2c1` the same measures were -0.74%, -0.19% and -0.12%.
For the compound `CS(=O)(=O)c1ccc(-n2nc(C(F)(F)F)cc2-c2ccc(C=NOCC(=O)O)o2)cc1`, the inhibition in assay [1] is 1.5%; in assay [2] it was 2.45%; in assay [3], -0.38%.
Consider `COc1cc(NC(=O)c2cc([N+](=O)[O-])ccc2NC(=O)CNC2CCCCC2C)cc(OC)c1` (stereo not given), for which the inhibition in assay [1] stood at 7.57%; in assay [2] it was 2.04%; in assay [3], 1.96%.
With `Cc1cc(Nc2ccc3c(c2)CCC3)n2ncnc2n1`, the figures for the inhibition in assay [1], in assay [2] and in assay [3] were 0.63%, 0.55% and 0.55%, respectively.
In the case of `CC1(C)CN(CCC2CCC(NC(=O)/C=C/c3ccc(F)cc3F)CC2)Cc2ccc(C#N)cc21` (stereo not given), the inhibition in assay [1] was 2.36%; in assay [2] it was 1.97%; in assay [3] it was -1.19%.
In the case of `O=C(Nc1cccc(-c2nn3ccccc3c2-c2ccnc(Nc3cccc(-c4cnco4)c3)n2)c1)C1CCCCC1`, the figures for the inhibition in assay [1], in assay [2] and in assay [3] were 1.06%, 3.39% and -0.16%, respectively.
For `Cc1ccc(F)cc1S(=O)(=O)N1CCCCC(c2ccc(C(F)(F)F)cc2)=N1` the same measures were 7.48%, 5.61% and 8.34%.
Regarding `CCNc1cc(C(=O)N[C@@H](Cc2ccccc2)[C@H](O)CNCCc2cc(OC)cc(OC)c2)cc(N2CCCCS2(=O)=O)c1`, the inhibition is 7.06% in assay [1], 4.2% in assay [2] and 10% in assay [3].
The corresponding values for `Cc1nn(-c2ccc(Cl)cc2)c2[nH]c(CN3CCN(c4cccc(Cl)c4)CC3)cc(=O)c12` are 20.2%, 21% and 17%.
Consider `COc1ccc2c(N/N=C/c3ccc([N+](=O)[O-])cc3)ccnc2c1`, for which the inhibition is 6.14% in assay [1], 4.33% in assay [2] and 2.7% in assay [3].
In the case of `CN1CCN(c2ccnc3cc4c(cc23)N(C(=O)Nc2ccc(-c3ccncc3)c3ccccc23)CC4)CC1`, the values for the inhibition in assay [1], in assay [2] and in assay [3] were 3.02%, 2.26% and 3.35%, respectively.
Turning to `Cc1cc2nc(-c3ccc(C(=O)NCCCc4ccccc4)cc3)[nH]c2cc1C`, the inhibition in assay [1] came to 9.41%; in assay [2], 9.39%; in assay [3], 10.1%.
For `CCCN(CCC)C(=O)c1cc(C(=O)N[C@@H](Cc2ccccc2)[C@H](O)CNCc2cccc(OC)c2)cc(N2CCCCS2(=O)=O)c1` the same measures were 4.58%, 5.76% and 5.14%.
The corresponding values for `COc1cc2ccccc2c(CON2C(=N)N=C(N)NC2(C)C)c1OC` are 2.53%, 2.15% and 1.62%.
As for `COc1ccc(-c2ccc(NC(=O)c3ccc(Cl)cc3)cc2)cc1CN1CCCN(C)CC1`, the inhibition is 5.26% in assay [1], 4.81% in assay [2] and 5.6% in assay [3].
For `COc1cccc2c(NN=Cc3cccc(Cl)c3)ccnc12` the same measures were 0.32%, -3.77% and 1.77%.
For `CC(=O)N(C)c1cccc(C(=O)Nc2ccc(-c3cccc(-c4nc5cccc(C)c5[nH]4)c3)cc2)c1` the same measures were 2.19%, 1.06% and -8.47%.

The term inhibition denotes the relative decrease from the control value, in per cent.

For the origin of these results see ChEMBL document CHEMBL3433997, “St. Jude Leishmania screening dataset” (2016).
